Source: PubChem BioAssay (NCATS)
Several values for one entry are separate records, joined by “and”; a condition that tells them apart may be missing. Equal values may be shown once. Results filed as inconclusive are left out. Unmarked numbers belong to inactive results. Activity calls are given as the source filed them. Calls follow the shape of the dose curve; as a rule, active = well fitted cell-killing curve with a large enough effect; inconclusive = small, poorly fitted or top-dose-only effect; inactive = flat fitted curve, though single readings scatter.

Experiment: Cellular viability qHTS for adrenocortical cancer (ACC) cell line NCI-H295R (AID 1963990); also: nearly all actives have a fitted effect of over 60% in size;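 as to activity change, negative = viability loss: 0% = DMSO only wells and -100% = full killing with cytotoxic reference compound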
Conditions: CellTiter-Glo ATP luminescence, 48 h; series mostly up to 46.1 µM; activity change, negative = viability loss: at the top concentration
In short: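 Luminescent ATP read-out (CellTiter-Glo, 20 min RT) after 48 h drug exposure of NCI-H295R cells; a titration up to 46 uM final. Data normalized to doxorubicin (100% inhibition) and DMSO (0%); 4-parameter fit gives IC50, max response.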
Potency is read from the fitted curve at half-maximal effect.

Compound	Potency	activity change, negative = viability loss
Cn1c(=O)n(-c2ccc(C(C)(C)C#N)cc2)c2c3cc(-c4cnc5ccccc5c4)ccc3ncc21	0.0751 µM (active)	–
CCN(CC)Cc1ccc2cc(COC(=O)Nc3ccc(C(=O)NO)cc3)ccc2c1	1.78 µM (active)	–
CCCCCCCCCCCCc1ccc(S(=O)(=O)Nc2nncs2)cc1	–	0.947%
O=C(Nc1cn[nH]c1-c1nc2ccc(CN3CCOCC3)cc2[nH]1)NC1CC1	20 µM (active)	–
Cc1ccc2nc(NCCN)c3ncc(C)n3c2c1	8.91 µM (active)	–
Cn1cc(C[C@@H](N)C(=O)O)c2ccccc21	–	-13.9% [at 9.17 µM]
COc1cc(C)c(Sc2cnc(NC(=O)c3ccc(CNC(C)C(C)(C)C)cc3)s2)cc1C(=O)N1CCN(C(C)=O)CC1 (centres undefined)	8.91 µM (active)	–
Cc1ccn(-c2ccc(-c3ncco3)cc2)c(=O)c1-c1ccc2nc(N)ncc2c1	–	-6.62%
COCCNCCCn1c(C(=O)CF)c(-c2ccc(C)cc2)c2c(N)ncnc21	–	-12.5%
COc1ncc(-c2ccc3c(Nc4cc(Oc5cc(F)cc(F)c5)cc(C(=O)O)c4)c(S(=O)(=O)NC4CC4)cnc3c2)c(OC)n1	–	-24.2%
CC(C)(C)C(=O)OCOP(=O)(COCCn1cnc2c(N)ncnc21)OCOC(=O)C(C)(C)C	18.4 µM (active) and 12.6 µM (active)	–
C=CC(=O)Nc1cccc(Oc2nc(Nc3ccc(N4CCN(C)CC4)cc3)ncc2Cl)c1	2.51 µM (active)	–
O=C(c1ccc(F)cc1)C1CCN(CCn2c(=O)[nH]c3ccccc3c2=O)CC1	–	-9.13%
Cc1cnc(NC(=O)Nc2cc(Br)c(C)cc2OC[C@@H]2CNCCO2)cn1	2.51 µM (active)	–
